Results taken from PubChem BioAssay (EPA / NIEHS).
“And” between values parts separate entries of the source, which are not always exact repeats. Equal entries are not always repeated. Some compounds were tested as several samples or in several runs, with calls that do not always agree. The source made the active and inactive calls. Rule for the calls: active = hit-call score of the fitted dose curve at least 0.9, where 1 is the maximum; inactive = score below 0.9.

Columns and labels:
[1] = read-out: TIMP metallopeptidase inhibitor 2 (TIMP2), TIMP2 (gene 7077); assay: BSK_KF3CT_TIMP2: BioMAP Diversity Plus: KF3CT Assay for TIMP metallopeptidase inhibitor 2 (TIMP2) Biomarker Activity (AID 2283071); conditions: primary human keratinocytes with fibroblasts; actives raise or lower the signal
Summary of the method: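 Co-culture of human primary keratinocytes and foreskin fibroblasts, measured 24 h after chemical dosing. TIMP-2 quantified by ELISA and fitted in both directions relative to DMSO. Cytotoxicity checked in parallel cultures by SRB total-protein staining.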

[2] = read-out: Transforming growth factor beta 1 (TGFb1), TGFB1 (gene 7040); assay: BSK_KF3CT_TGFb1: BioMAP Diversity Plus: KF3CT Assay for Transforming growth factor beta 1 (TGFb1) Biomarker Activity (AID 2283072); conditions: primary human keratinocytes with fibroblasts; actives raise or lower the signal
Summary of the method: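 Human keratinocyte/foreskin fibroblast co-culture; TGF-b1 measured by ELISA 24 h after dosing, fitted bidirectionally versus DMSO. Cytotoxicity checked in parallel cultures by total protein (SRB staining, 560 nm).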

[3] = read-out: C-C motif chemokine 2 (Homo sapiens) (UniProt P13500); assay: BSK_KF3CT_MCP1: BioMAP Diversity Plus: KF3CT Assay for Monocyte Chemoattractant Protein 1 (MCP1/CCL2) Biomarker Activity (AID 2283073); conditions: primary human keratinocytes with fibroblasts; actives raise or lower the signal
Summary of the method: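 Biomarker MCP-1 is measured by ELISA in primary human keratinocytes co-cultured with foreskin fibroblasts, 24 h after chemical treatment; DMSO serves as the negative control and activity baseline.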

[4] = read-out: Matrix Metallopeptidase 9 (MMP9), MMP9 (gene 4318); assay: BSK_KF3CT_MMP9: BioMAP Diversity Plus: KF3CT Assay for Matrix Metallopeptidase 9 (MMP9) Biomarker Activity (AID 2283074); conditions: primary human keratinocytes with fibroblasts; actives raise or lower the signal;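 for AC50: MMP9 protein level quantified by ELISA in the co-culture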
Summary of the method: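 Human keratinocyte/foreskin fibroblast co-culture; compound added; 24 h; MMP-9 by ELISA; bidirectional fit vs DMSO baseline.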

[5] = read-out: urokinase plasminogen activator (uPA), PLAU (gene 5328); assay: BSK_KF3CT_uPA: BioMAP Diversity Plus: KF3CT Assay for urokinase plasminogen activator (uPA) Biomarker Activity (AID 2283075); conditions: primary human keratinocytes with fibroblasts; actives raise or lower the signal
Summary of the method: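 ELISA readout of uPA, analyzed for signal gain or loss relative to DMSO, from a human primary keratinocyte–foreskin fibroblast co-culture measured 24 h after chemical treatment.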

CD40, CD40 (gene 958) = assay: BSK_LPS_CD40: BioMAP Diversity Plus: LPS Assay for CD40 Biomarker Activity (AID 2283076); conditions: primary human HUVEC with PBMC; actives raise or lower the signal
Summary of the method: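 Using a multiplexed primary human co-culture (umbilical vein endothelium plus PBMC), CD40 was read by ELISA 24 h after dosing, with cytotoxicity tracked by sulforhodamine B staining of parallel cultures and activity fitted bidirectionally versus DMSO.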

[6] = read-out: E-selectin (Homo sapiens) (UniProt P16581); assay: BSK_LPS_Eselectin: BioMAP Diversity Plus: LPS Assay for Eselectin Biomarker Activity (AID 2283077); conditions: primary human HUVEC with PBMC; actives raise or lower the signal
Summary of the method: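 Dose chemical onto LPS-driven HUVEC/PBMC co-culture; after 24 h, run ELISA for E-selectin; fit up- and down-going responses relative to DMSO control.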

[7] = read-out: Interleukin-8 (IL8), CXCL8 (gene 3576); assay: BSK_LPS_IL8: BioMAP Diversity Plus: LPS Assay for Interleukin-8 (IL8) Biomarker Activity (AID 2283078); conditions: primary human HUVEC with PBMC; actives raise or lower the signal
Summary of the method: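 In this LPS system, chemical-treated human umbilical vein endothelium/PBMC co-cultures were harvested at 24 h for IL-8 ELISA.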

[8] = read-out: Interleukin-1 alpha (IL1a), IL1A (gene 3552); assay: BSK_LPS_IL1a: BioMAP Diversity Plus: LPS Assay for Interleukin-1 alpha (IL1a) Biomarker Activity (AID 2283080); conditions: primary human HUVEC with PBMC; actives raise or lower the signal
Summary of the method: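 Primary human HUVEC and PBMC co-culture stimulated with LPS is dosed and harvested at 24 h. Both increases and decreases in ELISA-measured IL-1a are scored relative to DMSO.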

Measured: AC50

Sequence of E-selectin (Homo sapiens) (P16581 whole entry, looked up): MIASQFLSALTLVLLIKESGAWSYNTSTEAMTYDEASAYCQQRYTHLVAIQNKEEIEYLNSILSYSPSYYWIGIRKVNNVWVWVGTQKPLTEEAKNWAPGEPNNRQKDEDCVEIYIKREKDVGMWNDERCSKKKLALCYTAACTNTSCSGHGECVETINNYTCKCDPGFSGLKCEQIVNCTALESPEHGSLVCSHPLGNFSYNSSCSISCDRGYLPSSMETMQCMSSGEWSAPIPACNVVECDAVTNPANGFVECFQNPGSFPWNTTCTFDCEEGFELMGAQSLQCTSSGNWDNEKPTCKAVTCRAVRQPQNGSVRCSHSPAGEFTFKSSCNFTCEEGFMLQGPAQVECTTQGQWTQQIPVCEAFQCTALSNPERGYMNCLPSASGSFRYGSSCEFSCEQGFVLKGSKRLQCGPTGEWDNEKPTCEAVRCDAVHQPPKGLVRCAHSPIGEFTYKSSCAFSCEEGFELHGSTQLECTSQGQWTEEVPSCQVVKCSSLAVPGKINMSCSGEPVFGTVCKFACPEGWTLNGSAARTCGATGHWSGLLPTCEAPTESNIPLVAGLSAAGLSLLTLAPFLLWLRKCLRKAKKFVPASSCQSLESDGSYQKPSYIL

COc1cc(Cl)c(OC)cc1N
inactive: [1] | [2] | [3] | [4] | [5] | CD40, CD40 (gene 958) | [6] | [7] | [8]

CCCCN(CCCC)C(=O)N(CCCC)CCCC
active: [1] 4.62 µM | [2] 5.42 µM | [3] 4.75 µM | [4] 10.3 µM | [5] 7.68 µM | CD40, CD40 (gene 958) 20 µM | [6] 20 µM | [8] 20 µM
inactive: [7]

O=CN1CCOCC1
inactive: [1] | [3] | [4] | [5] | CD40, CD40 (gene 958) | [6] | [7] | [8]

O=C1c2ccccc2C(=O)c2c(O)ccc(O)c21
inactive: [1] | [2] | [3] | [4] | [5] | CD40, CD40 (gene 958) | [6] | [7] | [8]

CC(CN=Cc1ccccc1O)N=Cc1ccccc1O (stereo not given)
inactive: [1] | [3] | [4] | [5] | CD40, CD40 (gene 958) | [6] | [7] | [8]
active: [7] 0.151 µM

CC(=O)Nc1ccc(C(=O)CCl)cc1
active: [1] 20 µM | [3] 28.6 µM | [4] 20 µM | [5] 30 µM | CD40, CD40 (gene 958) 5.35 µM | [6] 4.61 µM | [7] 3.91 µM | [8] 4.52 µM

CC1(C)CCC[C@]2(C)[C@H]3CCO[C@]3(C)CC[C@@H]12
inactive: CD40, CD40 (gene 958) | [6] | [7] | [8]
active: [1] 33.1 µM and 33.9 µM | [3] 33.9 µM and 30.7 µM | [4] 36.7 µM and 35.6 µM | [5] 36.6 µM and 37.8 µM
